We go through 29 compounds from PubChem BioAssay (NCATS).

Inconclusive results are not listed. Activity calls are given as the source filed them. Calls follow the shape of the dose curve; as a rule, active = well fitted curve in the direction sought with a large enough effect; inconclusive = small, poorly fitted or top-dose-only effect, or another doubt; inactive = no such curve, though single readings can be large; an effect the other way counts as inactive or inconclusive.

Assay [1] is described as follows: qHTS of pediatric cancer cell lines to identify multiple opportunities for drug repurposing: Primary screen for OHS-50 cells (AID 1347103). Also: nearly all actives have a fitted effect of over 40% in size. Also: potency is read from the fitted curve at half-maximal effect. The gist of the method: (§1)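 Cells (500-1,000/well) rested 5 h, then received compounds for 48 h; metabolically active cells were measured by CellTiter-Glo luminescence. Final concentrations spanned up to 46 µM (MIPE, 11-point) or 0.59 nM-46 µM (NPC, 8-point) in primary screens, 11-point in follow-ups.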
For orientation: Quantitative high-throughput screening tests each substance at several concentrations.

Assay [2] is described as follows: qHTS of pediatric cancer cell lines to identify multiple opportunities for drug repurposing: Primary screen for RD cells (AID 1347104). Also: nearly all actives have a fitted effect of over 55% in size. Also: potency is read from the fitted curve at half-maximal effect. A digest of the protocol:
(§2)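 500-1,000 cells/well; 5 h pre-incubation 37 °C/5% CO2; compound pinned; 48 h; CellTiter-Glo, 15 min RT; luminescence. MIPE 11-pt from 0.78 nM, NPC 8-pt from 0.59 nM final. Bortezomib 2.3 µM final as positive control.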

Assay [3] in a line: qHTS of pediatric cancer cell lines to identify multiple opportunities for drug repurposing: Primary screen for MG 63 (6-TG R) cells (AID 1347105). Also: nearly all actives have a fitted effect of over 50% in size. Also: potency is read from the fitted curve at half-maximal effect. A digest of the protocol:
as §2

The nature of assay [4]: qHTS of pediatric cancer cell lines to identify multiple opportunities for drug repurposing: Primary screen for control Hh wild type fibroblast cells (AID 1347106).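 Also: series mostly up to about 46 µM; a drop in luminescence marks cytotoxicity and a rise apparent proliferation; nearly all actives have a fitted effect of over 55% in size.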 The gist of the method: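 Viability after 48 h compound treatment at 37C, 500-1,000 cells/well, read as ATP luminescence with CellTiter-Glo. Primary screens used 11-point (MIPE, 0.78 nM-46 µM) or 8-point (NPC, 0.59 nM-46 µM) final concentrations; follow-up screens used 11-point dilutions.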

A short description of assay [5]: qHTS of pediatric cancer cell lines to identify multiple opportunities for drug repurposing: Primary screen for Rh30 cells (AID 1347107). Also: series mostly up to about 46 µM; nearly all actives have a fitted effect of over 75% in size. A digest of the protocol: as §1
Assay [6] is described as follows: qHTS of pediatric cancer cell lines to identify multiple opportunities for drug repurposing: Primary screen for Rh41 cells (AID 1347108). Also: nearly all actives have a fitted effect of over 70% in size. Also: potency is read from the fitted curve at half-maximal effect. The gist of the method:
as §2

Assay [7] can be described thus: qHTS of pediatric cancer cell lines to identify multiple opportunities for drug repurposing: Confirmatory screen for SK-N-MC cells (AID 1347111).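 Also: potency is read from the fitted curve at half-maximal effect; cells exposed to compound for 48 h before the readout; nearly all actives have a fitted effect of over 70% in size.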 The gist of the method: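 Seed 500-1,000 cells/well; rest 5 h at 37 degrees C. Pin-transfer compounds, 11-point titration. Incubate 48 h. Add CellTiter-Glo, 15 min RT, read luminescence.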
Assay [8] is described as follows: qHTS of pediatric cancer cell lines to identify multiple opportunities for drug repurposing: Confirmatory screen for BT-12 cells (AID 1347112). Also: nearly all actives have a fitted effect of over 55% in size. Also: potency is read from the fitted curve at half-maximal effect. A digest of the protocol:
as §1

A short description of assay [9]: qHTS of pediatric cancer cell lines to identify multiple opportunities for drug repurposing: Confirmatory screen for DAOY cells (AID 1347114). Also: nearly all actives have a fitted effect of over 65% in size. Also: potency is read from the fitted curve at half-maximal effect. A digest of the protocol:
(§3)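 Viability measured as metabolically active cells via CellTiter-Glo luminescence following 48 hours of compound exposure, 11-point dilutions in confirmatory testing. 500-1,000 cells/well plated 5 hours before dosing; controls were DMSO and 2.3 µM bortezomib.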

Assay [10] is described as follows: qHTS of pediatric cancer cell lines to identify multiple opportunities for drug repurposing: Confirmatory screen for NB-EBc1 cells (AID 1347115).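 Also: cells exposed to compound for 48 h before the viability read; nearly all actives have a fitted effect of over 45% in size.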 Also: potency is read from the fitted curve at half-maximal effect. The gist of the method: as §1
A short description of assay [11]: qHTS of pediatric cancer cell lines to identify multiple opportunities for drug repurposing: Confirmatory screen for U-2 OS cells (AID 1347122). Also: nearly all actives have a fitted effect of over 65% in size. Also: potency is read from the fitted curve at half-maximal effect. The gist of the method:
as §1

Assay [12] is described as follows: qHTS of pediatric cancer cell lines to identify multiple opportunities for drug repurposing: Confirmatory screen for Rh41 cells (AID 1347123).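 Also: 48 h compound exposure; nearly all actives have a fitted effect of over 60% in size.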 Also: potency is read from the fitted curve at half-maximal effect. A digest of the protocol: as §1
Assay [13] can be described thus: qHTS of pediatric cancer cell lines to identify multiple opportunities for drug repurposing: Confirmatory screen for NB1643 cells (AID 1347109). Also: nearly all actives have a fitted effect of over 45% in size. Also: potency is read from the fitted curve at half-maximal effect. The gist of the method:
as §1

Assay [14] can be described thus: qHTS of pediatric cancer cell lines to identify multiple opportunities for drug repurposing: Confirmatory screen for A673 cells (AID 1347110).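 Also: cells exposed to compound for 48 h before the viability read; nearly all actives have a fitted effect of over 65% in size.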 Also: potency is read from the fitted curve at half-maximal effect. The gist of the method:
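A673 cells at 500-1,000 cells/well were dosed 5 h after plating, in dilution series up to 46 uM final; primary runs used 8 or 11 points and confirmatory runs used 11 points. Viability was read by CellTiter-Glo luminescence after 48 h, against DMSO and 2.3 uM bortezomib controls.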

Assay [15] can be described thus: qHTS of pediatric cancer cell lines to identify multiple opportunities for drug repurposing: Confirmatory screen for SJ-GBM2 cells (AID 1347116). Also: nearly all actives have a fitted effect of over 60% in size. To be noted: outcome: dose series up to 45.9 µM. The gist of the method:
as §3

A short description of assay [16]: qHTS of pediatric cancer cell lines to identify multiple opportunities for drug repurposing: Confirmatory screen for MG 63 (6-TG R) cells (AID 1347119). Also: nearly all actives have a fitted effect of over 55% in size. A digest of the protocol:
as §1

A short description of assay [17]: qHTS of pediatric cancer cell lines to identify multiple opportunities for drug repurposing: Confirmatory screen for BT-37 cells (AID 1347117). The gist of the method:
as §1

The nature of assay [18]: qHTS of pediatric cancer cell lines to identify multiple opportunities for drug repurposing: Confirmatory screen for TC32 cells (AID 1347118).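 Also: potency is read from the fitted curve at half-maximal effect; cells exposed to compound for 48 h before the read; nearly all actives have a fitted effect of over 65% in size.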 The gist of the method: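 Luminescent ATP read-out (CellTiter-Glo) of metabolically active TC32 cells after 48 h exposure. Concentration-response curves came from 11-point (MIPE, 0.78 nM–46 µM) or 8-point (NPC, 0.59 nM–46 µM) primary titrations; follow-up used 11 points.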

The nature of assay [19]: qHTS of pediatric cancer cell lines to identify multiple opportunities for drug repurposing: Confirmatory screen for control Hh wild type fibroblast cells (AID 1347121). Also: nearly all actives have a fitted effect of over 70% in size. The gist of the method: as §1

In the case of `COc1ccc2c(c1OC)C(=O)O[C@H]2[C@@H]1c2cc3c(cc2CCN1C)OCO3`, the Potency result in [1], in assay [2], in [3] and in assay [6] was “inactive” throughout. Further, the call in assay [4] and in assay [5] was inactive.
With `CC(=O)C1CCOC1=O` (stereo not given), the Potency result in [1], in assay [2], in assay [3] and in [6] was “inactive” each time. Besides, the call in [4] and in assay [5] was inactive.
On to `CCC1(CC)C(=O)C=CNC1=O`, for which the Potency entry in assay [1], in [2], in assay [3] and in assay [6] was “inactive” throughout. Moreover, the compound was called inactive in [4] and in assay [5].
In the case of `O=C(O)c1ccc(=O)[nH]c1`, the Potency entry in [1], in [2], in [3] and in assay [6] was “inactive” in each case. Further, the result in assay [4] and in assay [5] was inactive.
As to `COc1cc(CC(C)N)cc(OC)c1OC` (stereo not given), the Potency result in [1], in assay [2], in assay [3] and in assay [6] was “inactive” throughout. Moreover, the result in assay [4] and in [5] was inactive.
Regarding `CCCOC(=O)c1cncn1C(C)c1ccccc1` (stereo not given), the Potency result in [1], in assay [2], in assay [3] and in assay [6] was “inactive” each time. Besides, the outcome in assay [4] and in assay [5] was inactive.
For the compound `CCC1(c2ccccc2)C(=O)N(COC)C(=O)N(COC)C1=O`, the Potency result in [1], in assay [2], in [3] and in assay [6] was “inactive” throughout. For the same compound, the compound was classed as inactive in assay [4] and in assay [5].
`c1ccc2c(c1)sc1ccccc12`: the Potency entry in assay [1], in assay [2], in assay [3] and in assay [6] was “inactive” in each case. The call in assay [4] and in assay [5] was inactive.
`CN1C(=O)COc2c(C(=O)NC3CN4CCC3CC4)cc(Cl)cc21` (stereo not given): the Potency entry in assay [1], in assay [2], in assay [3] and in assay [6] was “inactive” throughout. Besides, the compound was classed as inactive in assay [4] and in [5].
As for `CC(Cc1ccccc1)NCCn1cnc2c1c(=O)n(C)c(=O)n2C` (stereo not given), the Potency entry in [1], in [2], in [3] and in [6] was “inactive” throughout. Besides, the outcome in assay [4] and in assay [5] was inactive.
Turning to `COC(=O)C(Cl)C(=O)OC`, the Potency result in [1], in [2], in assay [3] and in assay [6] was “inactive” in each case. Also, the outcome in assay [4] and in assay [5] was inactive.
On to `NC(=O)c1cc([N+](=O)[O-])cc([N+](=O)[O-])c1`, for which the Potency result in [1], in [2], in assay [3] and in [6] was “inactive” in each case. Also, the outcome in [4] and in assay [5] was inactive.
On to `COP(=S)(OC)Oc1cc(Cl)c(Cl)cc1Cl`, for which the Potency entry in [1], in assay [2], in [3] and in assay [6] was “inactive” throughout. Besides, the outcome in assay [4] and in [5] was inactive.
Regarding `CCN[C@@H](C)Cc1cccc(C(F)(F)F)c1`, the Potency entry in assay [1], in assay [2], in assay [3] and in assay [6] was “inactive” throughout. Also, the compound was called inactive in assay [4] and in [5].
For the compound `C[C@@H](N)[C@@H](O)c1ccccc1`, the Potency result in [1], in assay [2], in assay [3] and in [6] was “inactive” each time. The compound was called inactive in assay [4] and in [5].
`Oc1ccc(Cl)cc1`: the Potency result in [1], in assay [2], in assay [3] and in [6] was “inactive” each time. Besides, the result in [4] and in assay [5] was inactive.
With `C[C@@H]1CC2=CC(=O)CC[C@@H]2[C@H]2CC[C@@]3(C)[C@@H](CC[C@]3(C)O)[C@@H]21`, the Potency entry in assay [2], in [3] and in assay [6] was “inactive” throughout. Moreover, the compound was called inactive in assay [4] and in [5].
Consider `CCc1cc2c(s1)-n1c(C)nnc1CN=C2c1ccccc1Cl`, for which the Potency result in assay [2], in assay [3] and in [6] was “inactive” throughout. For the same compound, the outcome in assay [4] and in assay [5] was inactive.
On to `CCN(CC)CCc1c[nH]c2ccccc12`, for which the Potency result in assay [2] and in assay [3] was “inactive” each time. Further, the result in assay [4] and in assay [5] was inactive.
Turning to `O=C1c2ccccc2C(=O)C1C(=O)C(c1ccccc1)c1ccccc1`, the Potency entry in assay [2] and in [6] was “inactive” throughout. For the same compound, the compound was classed as inactive in assay [4] and in assay [5].
For the compound `O=C(O)CCCc1ccc(N(CCCl)CCCl)cc1`, the Potency entry in assay [2], in [3], in [6], in assay [8], in assay [9] and in assay [11] was “inactive” in each case. Further, the Potency result in assay [12] was “inactive”. For the same compound, the call in assay [4] and in [5] was inactive. For the same compound, the Potency in assay [7] was 23300 nM (active); in [10] it was 9270 nM (active).
As to `CCOP(=S)(OCC)Oc1ccc2c(C)c(Cl)c(=O)oc2c1`, the Potency result in assay [1], in assay [2], in [3], in assay [6], in assay [13] and in assay [14] was “inactive” each time. For the same compound, the Potency result in assay [8], in assay [9], in assay [10], in assay [11] and in assay [12] was “inactive” throughout. Besides, the result in [4], in assay [5], in [15] and in assay [16] was inactive.
Consider `NC(=O)CS(=O)C(c1ccccc1)c1ccccc1` (stereo not given), for which the Potency result in [1], in assay [2], in assay [3] and in assay [6] was “inactive” each time. The compound was classed as inactive in assay [4] and in assay [5].
Take `Clc1ccccc1N1CCNCC1`: the Potency entry in [1], in [2], in assay [3] and in assay [6] was “inactive” each time. The result in assay [4] and in [5] was inactive.
For `C[C@]12CCC(=O)C=C1CC[C@@H]1[C@@H]2CC[C@]2(C)C(=O)CC[C@@H]12`, the Potency entry in [2], in assay [3] and in assay [6] was “inactive” in each case. Moreover, the outcome in assay [4] and in assay [5] was inactive.
For `COC1CC(=C(c2cccs2)c2cccs2)C[N+](C)(C)C1` (stereo not given), the Potency entry in [1], in assay [2], in [3] and in assay [6] was “inactive” in each case. Besides, the result in [4] and in assay [5] was inactive.
In the case of `COc1cccc(C(=O)CCN[C@@H](C)[C@H](O)c2ccccc2)c1`, the call in [4] was inactive.
Same read-out and setting: the value for `O=c1c(C2CC(c3ccc(-c4ccc(Br)cc4)cc3)Cc3ccccc32)c(O)sc2ccccc12` (stereo not given) was “inactive”.
In the case of `COc1cccc2c1C(=O)c1c(O)c3c(c(O)c1C2=O)C[C@@](O)(C(=O)CO)CC3OC1CC(N2CCOC(OC)C2)C(O)C(C)O1` (stereo not given in full), the Potency was 34.7 nM (active) in assay [1]; 84.1 nM (active) in assay [2]; 21.1 nM (active) in [3]; 94.4 nM (active) in [6]; 14.7 nM (active) in assay [13]; 23.3 nM (active) in assay [14]. Moreover, the Potency in assay [7] was 3.7 nM (active); in [8] it was 46.5 nM (active); in [9], 32.9 nM (active); in [17], 6.6 nM (active); in [18], 5.9 nM (active); in assay [11], 73.7 nM (active). For the same compound, in assay [12], the Potency was 36.9 nM (active). Moreover, the call in assay [5] and in [19] was inactive.
